Data on eight compounds can be found in PubChem BioAssay (Tox21).

Assay [1] is described as follows: Nuclear factor erythroid 2-related factor 2/antioxidant responsive element (Nrf2/ARE) small molecule agonists: qHTS cell viability counter screen in human keratinocytes (AID 1919968; active means well fitted curve in the direction sought with a large enough effect in the repeat runs; an effect the other way counts as inactive or inconclusive; further: nearly all actives have a fitted effect of over 55% in size; further: potency means the concentration at half of the fitted maximal effect). An outline of the steps: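 After a 5 h attachment period, ARE-reporter keratinocytes were dosed with compounds in DMSO and then cultured 23 h at 37 C. Cell viability came from CellTiter-Fluor signal read after a further 1 h.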
A general note: Quantitative high-throughput screening tests each substance at several concentrations.

Assay [2] concerns the target KiSS-1 receptor (Homo sapiens) (UniProt Q969F8). Briefly: Human kisspeptin (KISS1R) small molecule agonists, calcium flux assay in KISS1R-HEK293 cells (AID 1920064; active means well fitted curve in the direction sought with a large enough effect in the repeat runs; an effect the other way counts as inactive or inconclusive). The gist of the method: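 Kinetic calcium assay, 1 s sampling over 3 min at Ex/Em 480/540, in HEK293 cells engineered with human KISS1R; compounds delivered in DMSO after 1 h dye loading.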
In general terms: Calcium flux is commonly read through the fluorescence of an indicator in the cells.

The nature of assay [3]: G protein-coupled receptor (GPCR) small molecule agonists, calcium flux assay: HEK293 wild type cell line counter screen (AID 1920065). An outline of the steps:
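Calcium-sensitive dye, loaded 1 h at 37 C into cells cultured 18 h, reports compound-evoked calcium release as fluorescence (Ex/Em 480/540), measured over 3 min. Agonist mode; 15-point titrations, triplicate.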

Assay [4] is described as follows: p53 small molecule agonists, cell-based qHTS assay with rat liver microsomes (AID 1963578). An outline of the steps:
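p53RE-bla cells, 4,000/well, pre-incubated 5 h, then given compounds plus rat liver microsomes (0.5 mg/mL final) and NADPH (0.5 mg/mL final). Incubation 16 h at 37 C; beta-lactamase reporter read by LiveBLAzer fluorescence after 2 h at room temperature.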

Assay [5] is described as follows: p53 small molecule agonists, cell-based qHTS assay with human liver microsomes: qHTS cell viability counter screen (AID 1963579). Further: nearly all actives have a fitted effect of over 45% in size. Further: potency means the concentration at half of the fitted maximal effect. An outline of the steps: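 p53RE-bla cells, 4,000/well, dosed 5 hours after plating, with human liver microsomes (0.5 mg/mL final) plus NADPH (0.5 mg/mL final), 16 hours at 37 C. Viability read as CellTiter-Glo luminescence after 30 min at room temperature.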

A short description of assay [6]: p53 small molecule agonists, cell-based qHTS assay with rat liver microsomes: qHTS cell viability counter screen (AID 1963580). Further: nearly all actives have a fitted effect of over 45% in size. Further: potency means the concentration at half of the fitted maximal effect. The gist of the method:
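Viability is assessed in parallel with the p53 reporter read: HCT-116 p53RE-bla cells receive compounds plus rat microsomes and NADPH (0.5 mg/mL final apiece), incubate 16 h at 37 C, and then CellTiter-Glo luminescence is recorded.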

A short description of assay [7]: p53 small molecule agonists, cell-based qHTS assay (AID 1963582; active means well fitted activation curve with a large enough effect in the signal ratio in the repeat runs, not every such curve was filed as active; the % refers to the signal ratio). The gist of the method:
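In this cell-based concentration-response screen, a p53 response element drives beta-lactamase; cells received DMSO-borne compounds after 5 h culture and were incubated a further 16 h before FRET substrate development.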

Assay [8] addresses 5-hydroxytryptamine receptor 2A (Homo sapiens) (UniProt P28223). Briefly: 5-hydroxytryptamine receptor 2A (HTR2A) small molecule antagonists, cell-based qHTS assay (AID 1963586). Further: nearly all actives have a fitted effect of over 45% in size. Further: potency means the concentration at half of the fitted maximal effect. An outline of the steps:
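Antagonist-mode intracellular calcium assay: DOI (4 nM) added after 5 min compound pre-incubation at room temperature to dye-loaded HTR2A-CHO cells. Fluorescence followed for 3 min, sampled every second.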

Assay [9] shares this target. The assay can be described thus: 5-hydroxytryptamine receptor 2A (HTR2A) small molecule agonists, cell-based qHTS assay (AID 1963587). Further: nearly all actives have a fitted effect of over 30% in size. The gist of the method:
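CHO cells stably expressing human HTR2A, plated 18 h, loaded with calcium dye 1 h at 37 C. Agonist mode: compounds added and intracellular calcium fluorescence recorded kinetically for 2 min at 1 sec intervals.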

In assay [10] the target is Muscarinic acetylcholine receptor M1 (Homo sapiens) (UniProt P11229). Briefly: Cholinergic receptor muscarinic 1 (CHRM1) small molecule antagonists, cell-based qHTS assay (AID 1963588). Further: nearly all actives have a fitted effect of over 40% in size. The gist of the method: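 CHRM1-CHO calcium-flux assay, antagonist mode. Cells were seeded 18 h, dye-loaded 1 h at 37 C and given compound for 5 min at RT, then acetylcholine was added at 50nM. FDSS fluorescence was read 3 min; 15 concentrations, three runs.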
Chain of Muscarinic acetylcholine receptor M1 (Homo sapiens) (P11229 whole entry, looked up): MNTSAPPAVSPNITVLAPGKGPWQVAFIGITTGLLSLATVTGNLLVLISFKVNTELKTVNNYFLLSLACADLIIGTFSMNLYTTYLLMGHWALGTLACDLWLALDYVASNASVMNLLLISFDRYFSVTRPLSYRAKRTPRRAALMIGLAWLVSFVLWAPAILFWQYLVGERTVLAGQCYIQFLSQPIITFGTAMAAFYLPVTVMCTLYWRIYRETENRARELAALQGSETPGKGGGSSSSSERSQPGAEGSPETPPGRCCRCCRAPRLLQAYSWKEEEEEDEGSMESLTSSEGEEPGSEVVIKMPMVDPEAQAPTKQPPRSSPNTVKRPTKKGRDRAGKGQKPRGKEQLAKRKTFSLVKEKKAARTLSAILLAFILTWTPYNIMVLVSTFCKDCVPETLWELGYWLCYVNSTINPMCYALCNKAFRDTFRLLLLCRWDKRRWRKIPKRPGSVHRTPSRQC

The target is the same in assay [11]. Briefly: Cholinergic receptor muscarinic 1 (CHRM1) small molecule agonists, cell-based qHTS assay (AID 1963589). Further: nearly all actives have a fitted effect of over 35% in size. An outline of the steps: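 Measures agonist-induced intracellular calcium rise. Stable human CHRM1 CHO line, 1 h dye load at 37 C, compounds from DMSO, kinetic fluorescence read.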
Assay [12] is described as follows: cAMP Responsive Elements (CRE) small molecule agonists, cell-based qHTS assay (AID 1963590). The gist of the method:
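A CRE-responsive beta-lactamase reporter in HEK 293T cells was used. Treatment ran 3 h at 37 C; detection used LiveBLAzer B/G FRET substrate for 2 h at room temperature.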

Assay [13] can be described thus: cAMP Responsive Elements (CRE) small molecule antagonists, cell-based qHTS assay (AID 1963591; active means well fitted inhibition curve with a large enough effect in the signal ratio in the repeat runs, not every such curve was filed as active; the % refers to the signal ratio; further: potency means the concentration at half of the fitted maximal effect). An outline of the steps: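 HEK293T cells carrying a CRE-driven beta-lactamase reporter receive compound and NKH477 (0.25 uM final) for 3 h. Fluorescence from LiveBLAzer B/G FRET substrate is read after 2 h at room temperature.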
Assay [14] deals with Beta-2 adrenergic receptor (Homo sapiens) (UniProt P07550). Briefly: Adrenergic beta2 receptor (ADRB2) small molecule antagonists, cell-based qHTS assay (AID 1963592). Further: nearly all actives have a fitted effect of over 50% in size. Further: potency means the concentration at half of the fitted maximal effect. An outline of the steps:
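Cells (CHO, stable ADRB2 overexpression) incubated 18-20hr at 37C; compounds added from DMSO; agonist mix (1nM isoproterenol, 100uM IBMX, 25uM Ro-20-1724) added; 0.5hr RT; d2-cAMP and anti-cAMP-cryptate added; 1hr RT; 665/615 nm read.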

The target of assay [15] is D(2) dopamine receptor (Homo sapiens) (UniProt P14416). Briefly: Dopamine D2 receptor (DRD2) small molecule agonists, cell-based qHTS assay (AID 1963594). Further: nearly all actives have a fitted effect of over 35% in size. Further: potency means the concentration at half of the fitted maximal effect. An outline of the steps: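 HEK293 cells stably expressing human DRD2, pre-treated with PDE inhibitor Ro20-1724 (0.1 mM final) and compound 10 min at room temperature, then stimulated with NKH477 (200nM […]) for 30 min. cAMP read by HTRF (665/620 nm).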
Chain of D(2) dopamine receptor (Homo sapiens) (P14416 whole entry, looked up): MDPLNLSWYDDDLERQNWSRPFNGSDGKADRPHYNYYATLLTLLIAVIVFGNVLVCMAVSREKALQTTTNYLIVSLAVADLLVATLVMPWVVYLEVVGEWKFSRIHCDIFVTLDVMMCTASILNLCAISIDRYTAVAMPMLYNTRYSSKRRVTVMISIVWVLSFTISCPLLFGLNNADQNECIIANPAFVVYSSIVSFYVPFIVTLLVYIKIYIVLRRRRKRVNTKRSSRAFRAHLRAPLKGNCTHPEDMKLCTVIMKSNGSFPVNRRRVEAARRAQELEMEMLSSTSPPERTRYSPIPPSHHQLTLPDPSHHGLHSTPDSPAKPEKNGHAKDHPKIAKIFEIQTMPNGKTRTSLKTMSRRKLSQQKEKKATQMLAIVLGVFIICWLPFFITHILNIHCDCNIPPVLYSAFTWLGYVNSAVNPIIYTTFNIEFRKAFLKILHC

The target is the same in assay [16]. The assay can be described thus: Dopamine D2 receptor (DRD2) small molecule antagonists, cell-based qHTS assay (AID 1963595; active means well fitted inhibition curve with a large enough effect in the signal ratio in the repeat runs, with a control signal flat; the % refers to the signal ratio; further: potency means the concentration at half of the fitted maximal effect). An outline of the steps: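 Antagonism was scored as restored cAMP in HEK293-DRD2 cells. These cells were stimulated with 200 nM NKH477 and 12 nM quinpirole for 30 min at room temperature, in the presence of 0.1 mM Ro20-1724.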
The target in assay [17] is Gonadotropin-releasing hormone receptor (Homo sapiens) (UniProt P30968). The assay can be described thus: Human gonadotropin-releasing hormone receptor (GnRHR) small molecule agonists, calcium flux assay in GnRHR-HEK293 cells (AID 1920063). Further: nearly all actives have a fitted effect of over 35% in size. The gist of the method:
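We seeded human GnRHR-expressing HEK293 cells for 18 hours, loaded them with calcium dye for an hour at 37 C, added test compounds, and recorded fluorescence intensity kinetically for three minutes.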

The nature of assay [18]: p53 small molecule agonists, cell-based qHTS assay: qHTS cell viability counter screen (AID 1963581). Further: nearly all actives have a fitted effect of over 45% in size. Further: potency means the concentration at half of the fitted maximal effect. An outline of the steps:
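Following 5 h attachment, HCT-116 p53RE-bla cells took up compound for 16 h at 37 C; the reporter was read with B/G FRET substrate (2 h RT), and viability then via CellTiter-Glo ATP luminescence.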

Assay [19] can be described thus: p53 small molecule agonists, cell-based qHTS assay with human liver microsomes (AID 1963577). An outline of the steps:
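p53RE-bla cells, 4,000/well, compound added after 5 h, with human liver microsomes 0.5 mg/mL and NADPH 0.5 mg/mL final; 16 h at 37 C, then LiveBLAzer 2 h RT, fluorescence.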

Unmarked numbers belong to inactive results. Inconclusive results are not listed. The source made the active and inactive calls. Unless noted, the call rests on the fitted dose curve.

Chain of Gonadotropin-releasing hormone receptor (Homo sapiens) (P30968 whole entry, looked up): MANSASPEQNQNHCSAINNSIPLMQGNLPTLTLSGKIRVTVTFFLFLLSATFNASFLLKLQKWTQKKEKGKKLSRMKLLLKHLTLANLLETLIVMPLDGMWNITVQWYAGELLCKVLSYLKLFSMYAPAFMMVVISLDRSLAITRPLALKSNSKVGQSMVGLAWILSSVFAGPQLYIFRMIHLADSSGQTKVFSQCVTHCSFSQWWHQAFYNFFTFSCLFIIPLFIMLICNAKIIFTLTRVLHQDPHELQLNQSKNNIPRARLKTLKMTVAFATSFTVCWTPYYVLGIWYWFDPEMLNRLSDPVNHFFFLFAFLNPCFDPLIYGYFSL
Chain of KiSS-1 receptor (Homo sapiens) (Q969F8 whole entry, looked up): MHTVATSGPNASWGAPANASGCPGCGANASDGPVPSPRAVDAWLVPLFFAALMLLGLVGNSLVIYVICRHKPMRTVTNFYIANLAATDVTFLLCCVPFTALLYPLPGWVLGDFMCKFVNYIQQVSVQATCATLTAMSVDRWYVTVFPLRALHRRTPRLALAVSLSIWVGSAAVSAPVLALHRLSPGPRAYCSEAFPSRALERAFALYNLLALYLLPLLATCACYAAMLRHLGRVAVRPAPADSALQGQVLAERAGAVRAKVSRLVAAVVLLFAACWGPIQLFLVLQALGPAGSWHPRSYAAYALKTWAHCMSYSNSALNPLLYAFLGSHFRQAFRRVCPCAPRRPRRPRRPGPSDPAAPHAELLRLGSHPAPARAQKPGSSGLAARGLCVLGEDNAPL
Chain of Beta-2 adrenergic receptor (Homo sapiens) (P07550 whole entry, looked up): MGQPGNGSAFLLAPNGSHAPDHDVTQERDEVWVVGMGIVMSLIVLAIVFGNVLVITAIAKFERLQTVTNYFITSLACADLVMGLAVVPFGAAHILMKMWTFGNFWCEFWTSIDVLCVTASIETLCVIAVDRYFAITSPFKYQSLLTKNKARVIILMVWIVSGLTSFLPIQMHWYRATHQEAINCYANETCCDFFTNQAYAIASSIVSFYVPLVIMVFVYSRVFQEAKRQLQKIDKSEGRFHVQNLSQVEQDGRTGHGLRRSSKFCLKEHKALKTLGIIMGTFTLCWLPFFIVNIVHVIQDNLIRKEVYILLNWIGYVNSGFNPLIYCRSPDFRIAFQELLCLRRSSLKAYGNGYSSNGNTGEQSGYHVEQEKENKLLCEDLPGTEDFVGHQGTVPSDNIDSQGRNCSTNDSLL
Chain of 5-hydroxytryptamine receptor 2A (Homo sapiens) (P28223 whole entry, looked up): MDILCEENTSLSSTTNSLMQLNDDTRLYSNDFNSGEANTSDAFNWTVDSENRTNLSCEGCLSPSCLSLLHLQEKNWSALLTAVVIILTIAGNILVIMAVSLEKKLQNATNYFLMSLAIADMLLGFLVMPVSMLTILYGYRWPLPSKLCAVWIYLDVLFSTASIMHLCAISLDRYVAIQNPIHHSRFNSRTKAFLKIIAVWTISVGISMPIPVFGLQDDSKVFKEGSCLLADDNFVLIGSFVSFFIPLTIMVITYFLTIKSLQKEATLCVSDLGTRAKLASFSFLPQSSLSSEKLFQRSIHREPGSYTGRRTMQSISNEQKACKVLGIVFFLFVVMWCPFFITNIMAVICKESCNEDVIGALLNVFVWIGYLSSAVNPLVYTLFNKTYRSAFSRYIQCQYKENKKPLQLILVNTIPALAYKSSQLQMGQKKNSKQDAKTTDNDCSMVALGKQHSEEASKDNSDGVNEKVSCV

Consider `Oc1cc2ccccc2cc1O`, for which the Potency entry in assay [1], in assay [4], in assay [5], in [6], in [7] and in assay [8] was “inactive” each time. The Potency result in assay [9], in assay [10], in [11], in [12], in [13] and in assay [14] was “inactive” in each case. The Potency result in [15] and in assay [16] was “inactive” each time. In addition, the outcome in assay [2] and in assay [3] was inactive.

Take `CC(C)OC(=O)c1cc2c(OCC(O)CNC(C)(C)C)cccc2[nH]1` (stereo not given): the Potency result in assay [1], in assay [17], in assay [4], in assay [5], in assay [6] and in [18] was “inactive” throughout. Further, the Potency entry in assay [7], in assay [8], in assay [9], in [10], in assay [11] and in [12] was “inactive” each time. In addition, the Potency entry in assay [13] and in [16] was “inactive” throughout. The result in assay [2] and in [3] was inactive. Also, the Potency in [14] was 0.0033 µM (active); in [15], 13.3 µM (active).

Consider `C[C@]1(Cn2ccnn2)[C@H](C(=O)O)N2C(=O)C[C@H]2S1(=O)=O`, for which the Potency result in assay [1], in [17], in assay [19], in [4], in [6] and in assay [18] was “inactive” in each case. Further, the Potency entry in assay [12], in assay [14], in assay [15] and in assay [16] was “inactive” each time. In addition, in [3], the result was inactive. In assay [13], the Potency is 1.88 µM (active).

With `CCOC(=O)OCC/C(SC(=O)OCC)=C(\C)N(C=O)Cc1cnc(C)nc1N`, the Potency entry in [1], in assay [4], in assay [5], in assay [6], in assay [18] and in assay [7] was “inactive” throughout. Besides, the Potency entry in assay [8], in assay [10], in assay [11], in assay [12], in assay [13] and in assay [14] was “inactive” throughout. The outcome in assay [2] was inactive.

For the compound `NCCS`, the Potency result in [1], in assay [17], in assay [19], in assay [5], in assay [6] and in assay [18] was “inactive” each time. The Potency entry in [7], in assay [8], in assay [9], in assay [10], in assay [11] and in assay [12] was “inactive” throughout. For the same compound, the Potency entry in assay [14], in [15] and in [16] was “inactive” throughout. In addition, the result in [2] and in [3] was inactive.

Turning to `COC(=O)c1ccc(I)cc1S(=O)(=O)NC(=O)Nc1nc(C)nc(OC)n1`, the Potency result in assay [1], in [19], in assay [4], in assay [6], in assay [18] and in [7] was “inactive” in each case. Moreover, the Potency entry in assay [8], in assay [9], in [10], in assay [11], in assay [12] and in assay [14] was “inactive” each time. The Potency result in [15] and in assay [16] was “inactive” each time. Moreover, the result in assay [2] and in assay [3] was inactive.

Take `O=C(NC1CCN(CCc2c[nH]c3ccccc23)CC1)c1ccccc1`: the Potency result in assay [1], in assay [17], in [19], in assay [5], in assay [6] and in assay [18] was “inactive” each time. In addition, the Potency entry in [7], in assay [9], in assay [10], in assay [11] and in [15] was “inactive” in each case. The outcome in [2] and in assay [3] was inactive. The Potency was 0.46 µM (active) in assay [8] and 13.3 µM (active) in assay [14].

For the compound `C=CC(=O)OCC(CO)(COCC(COC(=O)C=C)(COC(=O)C=C)COC(=O)C=C)COC(=O)C=C`, the Potency was 4.28 µM (active) in [1]; 3.2 µM (active) in assay [5]; 35.9 µM (active) in assay [6]; 14.3 µM (active) in assay [18]; 27 µM (active) in assay [16]. Further, the outcome in assay [2] and in assay [3] was inactive. The Potency result in assay [19], in [4], in assay [8], in assay [9], in assay [10] and in assay [15] was “inactive” throughout.
